Experimental findings from PubChem BioAssay (EPA / NIEHS) are described below.

Results filed as inconclusive are left out. The source made the active and inactive calls. The calls were made as follows: active = hit-call score of the fitted dose curve at least 0.9, where 1 is the maximum; inconclusive = response in the unintended direction; inactive = score below 0.9.

Assay [1] concerns the target Glycogen synthase kinase-3 beta (Homo sapiens) (UniProt P49841). Put plainly: NVS_ENZ_hGSK3b: NovaScreen (NVS) Enzymatic Assay for human Glycogen Synthase Kinase-3 beta (GSK3b) (AID 2283165). In short, it runs like this:
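Recombinant enzyme with specific fluorescent substrate, 1 h, product separated by electrophoretic mobility shift. Primary duplicate screen at 25 uM; actives (e.g. 30% inhibition) followed in singleton concentration-response to 50 uM. Signal loss fitted versus DMSO.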

Assay [2] deals with human Casein Kinase 1-delta (CK1D), CSNK1D (gene 1453) (UniProt P48730). Description: NVS_ENZ_hCK1D: NovaScreen (NVS) Enzymatic Assay for human Casein Kinase 1-delta (CK1D) (AID 2283148). In short, it runs like this: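 Recombinant human CK1-delta, cell-free; fluorescent substrate with electrophoretic mobility-shift separation of product, read 1 h after dosing. Single 25 uM duplicate screen, then concentration-response up to 50 uM; loss of signal vs DMSO.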

Assay [3] deals with human Elastase, ELANE (gene 1991) (UniProt P08246). Put plainly: NVS_ENZ_hElastase: NovaScreen (NVS) Enzymatic Assay for human Elastase (AID 2283153). In short, it runs like this: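 Cell-free elastase from human neutrophils, 1.5 h after dosing, activity read by absorbance. Primary screen in duplicate at 25 uM; hits (e.g., 30% inhibition) rerun in singleton concentration-response up to 50 uM, fitted versus DMSO.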

Assay [4] concerns the target human Ephrin type-A Receptor 2 (EphA2), EPHA2 (gene 1969) (UniProt P29317). Put plainly: NVS_ENZ_hEphA2: NovaScreen (NVS) Enzymatic Assay for human Ephrin type-A Receptor 2 (EphA2) (AID 2283155). In short, it runs like this:
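Cell-free recombinant EphA2 kinase with specific substrate, 1 h, fluorescence with electrophoretic mobility-shift separation of substrate and product. Primary screen at 25 uM in duplicate; hits retested in singleton concentration-response up to 50 uM, referenced to DMSO.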

The target of assay [5] is human IkappaB Kinase alpha (IKKa), CHUK (gene 1147) (UniProt O15111). Put plainly: NVS_ENZ_hIKKa: NovaScreen (NVS) Enzymatic Assay for human IkappaB Kinase alpha (IKKa) (AID 2283167). The gist of the method: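 Cell-free recombinant human IKKa with fluorescent substrate, product separated by electrophoretic mobility shift; read 1 hour after dosing. Primary screen duplicate at 25 uM, actives then concentration-response up to 50 uM; loss of signal relative to DMSO.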

Assay [6] concerns the target human Insulin Receptor (InsR), INSR (gene 3643) (UniProt P06213). Description: NVS_ENZ_hInsR: NovaScreen (NVS) Enzymatic Assay for human Insulin Receptor (InsR) (AID 2283168). In short, it runs like this: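 Fluorescent substrate phosphorylation by recombinant kinase, product resolved by electrophoretic mobility shift, read 1 h after dosing. Screened in duplicate at 25 uM; hits (e.g., 30% inhibition) run in concentration-response to 50 uM; DMSO as baseline.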

The target of assay [7] is human FYN Proto-Oncogene, Src family Tyrosine Kinase (Fyn), FYN (gene 2534) (UniProt P06241). Description: NVS_ENZ_hFyn: NovaScreen (NVS) Enzymatic Assay for human FYN Proto-Oncogene, Src family Tyrosine Kinase (Fyn) (AID 2283161). The gist of the method: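 Recombinant enzyme with fluorescent substrate, product separated by electrophoretic mobility shift; read 1 h after dosing. Duplicate 25 uM single-point screen, actives retested in concentration series; loss of signal vs DMSO.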

Assay [8] concerns the target human Ephrin type-A Receptor 1 (EphA1), EPHA1 (gene 2041) (UniProt P21709). Description: NVS_ENZ_hEphA1: NovaScreen (NVS) Enzymatic Assay for human Ephrin type-A Receptor 1 (EphA1) (AID 2283158).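 Also: activity is signal loss versus DMSO meaning EphA1 kinase inhibition.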 In short, it runs like this:
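Recombinant kinase, fluorescent substrate, mobility-shift separation, fluorescence read at 1 h. Single-point duplicates at 25 uM; hits (e.g., ≥30% inhibition) run singleton concentration-response, max 50 uM. DMSO = negative control/baseline.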

In assay [9] the target is human Colony Stimulating Factor 1 Receptor (CSF1R), CSF1R (gene 1436) (UniProt P07333). Put plainly: NVS_ENZ_hCSF1R: NovaScreen (NVS) Enzymatic Assay for human Colony Stimulating Factor 1 Receptor (CSF1R) (AID 2283150). In short, it runs like this:
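Cell-free recombinant human CSF1R kinase with fluorescent substrate, product separated by electrophoretic mobility shift; read 1 h after dosing. Primary screen at 25 uM in duplicate, actives then in concentration-response up to 50 uM, relative to DMSO.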

The target of assay [10] is human Epidermal Growth Factor Receptor (EGFR), EGFR (gene 1956) (UniProt P00533). Description: NVS_ENZ_hEGFR: NovaScreen (NVS) Enzymatic Assay for human Epidermal Growth Factor Receptor (EGFR) (AID 2283151). The gist of the method:
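Cell-free kinase assay, fluorescence plus electrophoretic mobility shift separating substrate and product, read 1 hour after dosing; loss of signal vs DMSO. Duplicate screen at 25 uM, then concentration-response to 50 uM.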

Assay [11] concerns the target human Fibroblast Growth Factor Receptor 1 (FGFR1), FGFR1 (gene 2260) (UniProt P11362). Description: NVS_ENZ_hFGFR1: NovaScreen (NVS) Enzymatic Assay for human Fibroblast Growth Factor Receptor 1 (FGFR1) (AID 2283159).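 As to AC50: hits lower the signal so potencies describe inhibitors of the kinase.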 The gist of the method:
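Cell-free recombinant kinase with fluorescent substrate, product separated by electrophoretic mobility shift; read 1 hour after dosing, loss of signal relative to DMSO. Initial screen in duplicate at 25 uM, actives followed in concentration series.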

Assay [12] has as its target human Mitogen-Activated Protein Kinase 1 (MAPK 1), MAPK1 (gene 5594) (UniProt P28482). Description: NVS_ENZ_hMAPK1: NovaScreen (NVS) Enzymatic Assay for human Mitogen-Activated Protein Kinase 1 (MAPK 1) (AID 2283175). In short, it runs like this: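 Cell-free recombinant human MAPK1 enzymatic assay, fluorescence/electrophoretic mobility shift read at 1 h; loss of signal vs DMSO. Primary screen in duplicate at 25 uM; actives (e.g. ≥30% inhibition) run as concentration-response up to 50 uM.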

Assay [13] deals with human Dual Specificity Protein Phosphatase 3 (DUSP3), DUSP3 (gene 1845) (UniProt P51452). Put plainly: NVS_ENZ_hDUSP3: NovaScreen (NVS) Enzymatic Assay for human Dual Specificity Protein Phosphatase 3 (DUSP3) (AID 2283152). The gist of the method: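 Cell-free assay with recombinant human DUSP3 and fluorogenic substrate, read by fluorescence intensity. Primary screen ran duplicate at 25 uM; actives followed up in concentration series; loss of signal versus DMSO scored.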

The target in assay [14] is human Esterase Plasma (ES), BCHE (gene 590) (UniProt P06276). Description: NVS_ENZ_hES: NovaScreen (NVS) Enzymatic Assay for human Esterase Plasma (ES) (AID 2283157). The gist of the method: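 Cell-free enzyme assay using esterase extracted from human plasma; colorimetric absorbance read 0.25 hour after dosing. Single-concentration duplicate screen at 25 uM, then concentration-response up to 50 uM; loss of signal scored against DMSO baseline.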

Assay [15] concerns the target human Aurora Kinase A - serine/threonine-protein Kinase 6 (AurA), AURKA (gene 6790) (UniProt O14965). Description: NVS_ENZ_hAurA: NovaScreen (NVS) Enzymatic Assay for human Aurora Kinase A - serine/threonine-protein Kinase 6 (AurA) (AID 2283142). The gist of the method:
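Cell-free enzymatic assay with human Aurora A, 1 hour after dosing. Fluorescent substrate turnover detected after electrophoretic mobility shift separation of substrate and product. Screened at 25 uM, actives retested in concentration-response up to 50 uM.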

In assay [16] the target is CDK2 (gene 1017) (UniProt P24941). Put plainly: NVS_ENZ_hCDK2: NovaScreen (NVS) Enzymatic Assay for human Cyclin-Cependent Kinase 2 (CDK2) (AID 2283144). The gist of the method: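 Cell-free recombinant human CDK2 with fluorescent substrate, product separated by electrophoretic mobility shift; 1 hr read. Primary screen at 25 uM in duplicate, actives retested in concentration-response up to 50 uM; loss of signal versus DMSO.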

The target of assay [17] is human c-Jun N-terminal Kinases (JNK2), MAPK9 (gene 5601) (UniProt P45984). Put plainly: NVS_ENZ_hJNK2: NovaScreen (NVS) Enzymatic Assay for human c-Jun N-terminal Kinases (JNK2) (AID 2283171). The gist of the method:
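Cell-free recombinant human JNK2 activity assay; fluorescent substrate and product separated by electrophoretic mobility shift, read 1 h after dosing. Primary duplicate screen at 25 uM; actives run in concentration-response up to 50 uM, relative to DMSO.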

The target in assay [18] is Mitogen-activated protein kinase 3 (Homo sapiens) (UniProt P27361). Description: NVS_ENZ_hMAPK3: NovaScreen (NVS) Enzymatic Assay for human Mitogen-Activated Protein Kinase 3 (MAPK 3) (AID 2283177). The gist of the method:
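Cell-free enzymatic assay with recombinant protein and specific substrate; fluorescence and electrophoretic mobility shift read-out 1 h after dosing. Primary screen duplicate at 25 uM; actives then run in concentration-response up to 50 uM, loss of signal versus DMSO.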

In assay [19] the target is Histone deacetylase 3 (Homo sapiens) (UniProt O15379). Description: NVS_ENZ_hHDAC3: NovaScreen (NVS) Enzymatic Assay for human Histone Deacetylase 3 (HDAC3) (AID 2283163). In short, it runs like this:
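Recombinant human HDAC3 with fluorescent substrate, 1 h after dosing; product separated from substrate by electrophoretic mobility shift and read by fluorescence. Primary screen at 25 uM in duplicate; actives (e.g. ≥30% inhibition) retested in concentration-response up to 50 uM.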

Sequence of Glycogen synthase kinase-3 beta (Homo sapiens) (P49841 whole entry, looked up): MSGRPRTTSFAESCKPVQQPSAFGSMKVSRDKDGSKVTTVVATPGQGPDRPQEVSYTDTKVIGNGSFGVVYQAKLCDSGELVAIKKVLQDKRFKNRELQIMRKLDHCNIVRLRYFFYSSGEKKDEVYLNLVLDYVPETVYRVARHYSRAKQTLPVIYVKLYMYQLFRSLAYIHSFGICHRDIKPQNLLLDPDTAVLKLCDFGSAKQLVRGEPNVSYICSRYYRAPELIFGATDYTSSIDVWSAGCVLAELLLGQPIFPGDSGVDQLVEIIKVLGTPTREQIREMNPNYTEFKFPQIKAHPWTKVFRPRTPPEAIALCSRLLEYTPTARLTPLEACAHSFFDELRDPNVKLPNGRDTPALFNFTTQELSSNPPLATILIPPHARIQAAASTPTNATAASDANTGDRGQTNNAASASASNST
Sequence of human Ephrin type-A Receptor 1 (EphA1), EPHA1 (gene 2041) (P21709 whole entry, looked up): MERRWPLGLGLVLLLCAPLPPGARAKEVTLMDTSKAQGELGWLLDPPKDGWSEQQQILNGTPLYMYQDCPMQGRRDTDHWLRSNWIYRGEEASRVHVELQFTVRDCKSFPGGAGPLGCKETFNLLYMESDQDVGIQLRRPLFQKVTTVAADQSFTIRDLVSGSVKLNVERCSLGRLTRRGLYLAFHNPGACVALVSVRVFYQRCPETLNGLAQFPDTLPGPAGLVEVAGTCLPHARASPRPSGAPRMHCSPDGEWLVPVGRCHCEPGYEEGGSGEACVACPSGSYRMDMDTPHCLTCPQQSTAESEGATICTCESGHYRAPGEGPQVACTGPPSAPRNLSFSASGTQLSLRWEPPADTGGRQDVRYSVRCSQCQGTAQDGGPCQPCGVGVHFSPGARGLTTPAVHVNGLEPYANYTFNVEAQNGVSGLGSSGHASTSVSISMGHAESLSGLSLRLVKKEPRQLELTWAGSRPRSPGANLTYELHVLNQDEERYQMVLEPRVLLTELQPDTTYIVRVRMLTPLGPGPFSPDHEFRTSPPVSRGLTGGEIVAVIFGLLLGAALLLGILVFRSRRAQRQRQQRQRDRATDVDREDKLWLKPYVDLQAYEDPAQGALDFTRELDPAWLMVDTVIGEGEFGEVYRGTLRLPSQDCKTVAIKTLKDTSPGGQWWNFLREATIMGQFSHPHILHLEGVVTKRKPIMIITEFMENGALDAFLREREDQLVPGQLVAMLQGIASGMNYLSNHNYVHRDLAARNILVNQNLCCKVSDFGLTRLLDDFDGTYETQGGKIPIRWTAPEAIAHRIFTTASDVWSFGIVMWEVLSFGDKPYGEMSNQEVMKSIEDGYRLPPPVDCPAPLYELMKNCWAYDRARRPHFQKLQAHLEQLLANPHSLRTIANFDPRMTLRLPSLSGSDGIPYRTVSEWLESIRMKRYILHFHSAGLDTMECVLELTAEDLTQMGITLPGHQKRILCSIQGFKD
Sequence of human Epidermal Growth Factor Receptor (EGFR), EGFR (gene 1956) (P00533 whole entry, looked up): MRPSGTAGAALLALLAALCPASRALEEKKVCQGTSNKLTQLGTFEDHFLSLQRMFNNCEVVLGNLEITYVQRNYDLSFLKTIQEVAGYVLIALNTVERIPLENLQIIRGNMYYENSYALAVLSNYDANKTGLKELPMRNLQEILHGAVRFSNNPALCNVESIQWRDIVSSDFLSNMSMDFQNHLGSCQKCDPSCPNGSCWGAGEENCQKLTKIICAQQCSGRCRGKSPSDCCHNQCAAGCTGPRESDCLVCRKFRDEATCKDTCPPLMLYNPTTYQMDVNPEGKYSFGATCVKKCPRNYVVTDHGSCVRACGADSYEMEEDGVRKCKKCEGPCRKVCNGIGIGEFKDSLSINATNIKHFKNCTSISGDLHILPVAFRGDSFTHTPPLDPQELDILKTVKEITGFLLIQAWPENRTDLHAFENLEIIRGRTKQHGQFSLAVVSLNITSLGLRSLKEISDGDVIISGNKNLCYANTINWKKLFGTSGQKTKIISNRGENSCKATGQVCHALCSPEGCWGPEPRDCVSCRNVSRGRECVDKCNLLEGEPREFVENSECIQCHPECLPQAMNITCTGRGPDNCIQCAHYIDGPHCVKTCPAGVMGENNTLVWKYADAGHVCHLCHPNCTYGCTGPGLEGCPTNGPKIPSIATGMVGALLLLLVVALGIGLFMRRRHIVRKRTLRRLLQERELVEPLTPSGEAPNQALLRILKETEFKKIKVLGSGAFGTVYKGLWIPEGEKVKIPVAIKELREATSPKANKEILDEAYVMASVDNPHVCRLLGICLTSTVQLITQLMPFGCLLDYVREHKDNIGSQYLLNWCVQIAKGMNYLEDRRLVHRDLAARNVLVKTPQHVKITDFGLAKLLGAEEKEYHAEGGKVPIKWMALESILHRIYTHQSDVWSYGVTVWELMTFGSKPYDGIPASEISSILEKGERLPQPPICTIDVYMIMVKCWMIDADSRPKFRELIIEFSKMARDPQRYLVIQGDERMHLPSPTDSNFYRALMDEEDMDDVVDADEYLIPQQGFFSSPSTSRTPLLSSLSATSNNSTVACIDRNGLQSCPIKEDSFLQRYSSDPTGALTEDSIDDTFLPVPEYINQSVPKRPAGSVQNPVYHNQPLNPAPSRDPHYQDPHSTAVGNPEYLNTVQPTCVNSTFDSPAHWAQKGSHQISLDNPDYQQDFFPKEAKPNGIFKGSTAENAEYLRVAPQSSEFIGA
Sequence of human Dual Specificity Protein Phosphatase 3 (DUSP3), DUSP3 (gene 1845) (P51452 whole entry, looked up): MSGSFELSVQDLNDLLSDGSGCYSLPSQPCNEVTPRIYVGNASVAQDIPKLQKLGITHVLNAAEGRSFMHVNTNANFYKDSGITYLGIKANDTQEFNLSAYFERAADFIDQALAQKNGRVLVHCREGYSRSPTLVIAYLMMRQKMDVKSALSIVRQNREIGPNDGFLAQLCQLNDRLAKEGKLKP
Sequence of human Fibroblast Growth Factor Receptor 1 (FGFR1), FGFR1 (gene 2260) (P11362 whole entry, looked up): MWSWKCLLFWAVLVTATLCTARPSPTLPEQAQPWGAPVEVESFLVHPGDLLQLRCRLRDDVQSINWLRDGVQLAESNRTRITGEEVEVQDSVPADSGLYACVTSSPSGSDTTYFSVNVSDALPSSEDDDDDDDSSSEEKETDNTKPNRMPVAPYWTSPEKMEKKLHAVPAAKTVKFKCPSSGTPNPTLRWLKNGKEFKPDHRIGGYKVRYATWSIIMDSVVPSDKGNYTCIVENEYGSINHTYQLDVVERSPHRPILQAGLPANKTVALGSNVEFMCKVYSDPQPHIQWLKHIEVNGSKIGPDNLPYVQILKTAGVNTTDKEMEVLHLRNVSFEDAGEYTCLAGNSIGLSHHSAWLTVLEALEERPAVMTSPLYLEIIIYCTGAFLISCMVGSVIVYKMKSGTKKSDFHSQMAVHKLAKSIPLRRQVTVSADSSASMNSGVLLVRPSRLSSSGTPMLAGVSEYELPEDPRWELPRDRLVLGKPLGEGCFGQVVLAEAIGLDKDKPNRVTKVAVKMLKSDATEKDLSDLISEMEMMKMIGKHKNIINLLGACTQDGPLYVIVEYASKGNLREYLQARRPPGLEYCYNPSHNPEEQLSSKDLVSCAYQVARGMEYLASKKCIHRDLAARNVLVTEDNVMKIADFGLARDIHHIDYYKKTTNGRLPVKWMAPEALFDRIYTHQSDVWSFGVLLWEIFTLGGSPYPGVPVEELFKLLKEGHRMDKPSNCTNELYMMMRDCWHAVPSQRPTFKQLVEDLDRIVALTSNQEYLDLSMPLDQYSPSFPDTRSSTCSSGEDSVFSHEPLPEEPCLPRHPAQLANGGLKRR
Sequence of human Esterase Plasma (ES), BCHE (gene 590) (P06276 whole entry, looked up): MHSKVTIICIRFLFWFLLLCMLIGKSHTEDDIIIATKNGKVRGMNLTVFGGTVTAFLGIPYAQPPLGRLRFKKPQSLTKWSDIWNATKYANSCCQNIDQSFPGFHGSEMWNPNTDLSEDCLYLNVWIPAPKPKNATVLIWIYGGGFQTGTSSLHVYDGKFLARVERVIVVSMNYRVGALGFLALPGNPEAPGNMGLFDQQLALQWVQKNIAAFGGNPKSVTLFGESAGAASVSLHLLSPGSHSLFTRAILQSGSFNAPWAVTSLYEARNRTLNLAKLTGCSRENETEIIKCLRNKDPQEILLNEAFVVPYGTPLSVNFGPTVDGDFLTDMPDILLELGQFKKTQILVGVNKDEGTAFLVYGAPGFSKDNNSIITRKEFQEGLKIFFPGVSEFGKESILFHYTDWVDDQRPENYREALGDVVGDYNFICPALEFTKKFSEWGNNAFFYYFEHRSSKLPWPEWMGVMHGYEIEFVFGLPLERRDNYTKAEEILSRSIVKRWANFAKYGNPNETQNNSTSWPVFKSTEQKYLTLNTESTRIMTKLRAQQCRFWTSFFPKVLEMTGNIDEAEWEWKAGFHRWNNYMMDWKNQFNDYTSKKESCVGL
Sequence of human Mitogen-Activated Protein Kinase 1 (MAPK 1), MAPK1 (gene 5594) (P28482 whole entry, looked up): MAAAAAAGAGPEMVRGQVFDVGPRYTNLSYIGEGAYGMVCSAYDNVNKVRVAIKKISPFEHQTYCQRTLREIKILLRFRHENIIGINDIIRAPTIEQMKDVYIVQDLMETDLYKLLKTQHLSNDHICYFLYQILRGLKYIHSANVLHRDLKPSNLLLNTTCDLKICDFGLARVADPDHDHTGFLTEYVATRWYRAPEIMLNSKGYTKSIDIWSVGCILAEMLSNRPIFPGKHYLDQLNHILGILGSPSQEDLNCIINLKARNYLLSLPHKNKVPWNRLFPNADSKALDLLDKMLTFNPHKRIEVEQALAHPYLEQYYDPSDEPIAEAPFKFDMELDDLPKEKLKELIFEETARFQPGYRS
Sequence of human Casein Kinase 1-delta (CK1D), CSNK1D (gene 1453) (P48730 whole entry, looked up): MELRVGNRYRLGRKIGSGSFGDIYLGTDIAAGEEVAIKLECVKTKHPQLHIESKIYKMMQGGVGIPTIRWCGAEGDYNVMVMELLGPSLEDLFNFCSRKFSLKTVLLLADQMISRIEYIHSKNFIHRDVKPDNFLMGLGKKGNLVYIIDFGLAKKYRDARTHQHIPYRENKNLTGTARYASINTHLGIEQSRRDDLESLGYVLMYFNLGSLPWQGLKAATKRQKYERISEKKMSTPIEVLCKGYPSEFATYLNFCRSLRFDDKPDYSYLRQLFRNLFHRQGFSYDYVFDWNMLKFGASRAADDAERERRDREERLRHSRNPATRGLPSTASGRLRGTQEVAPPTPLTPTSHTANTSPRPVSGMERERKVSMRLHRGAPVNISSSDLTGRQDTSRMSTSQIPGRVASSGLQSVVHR

Take `OCC1CO1` (stereo unspecified): the call in assay [1] was inactive.
For `c1ccc(OP(Oc2ccccc2)Oc2ccccc2)cc1`, the call in assay [2] and in assay [1] was inactive. Moreover, the AC50 – broadly, the concentration at which the activity in the assay is half-maximal – in assay [3] was 37 µM (active).
For `Cc1ccc([N+](=O)[O-])cc1C`, the compound was classed as inactive in [4].
Take `O=P(Oc1ccccc1)(Oc1ccccc1)Oc1ccccc1`: the result in assay [4], in assay [5] and in assay [6] was inactive.
For the compound `CCCCc1ccccc1`, the compound was classed as inactive in [7].
For the compound `Nc1ccc(Cl)cc1`, the compound was called inactive in assay [8].
For the compound `Cc1ccc2c(c1N)C(=O)c1ccccc1C2=O`, the AC50 in assay [8] is 19.2 µM (active).
In the case of `CCC(C)(C)c1ccc(O)cc1`, the compound was classed as inactive in [9] and in assay [1].
As for `ClC1=C(Cl)C2(Cl)C3C(Cl)C(Cl)CC3C1(Cl)C2(Cl)Cl` (stereo unspecified), the result in assay [10], in [11] and in [12] was inactive.
Consider `CCOP(=S)(OCC)SCSc1ccc(Cl)cc1`, for which, in assay [13], the AC50 was 17.3 µM (active).
On to `CCCCN(CCCC)N=O`, for which the compound was called inactive in [11].
Take `CC1(C)CN=C(NN=C(/C=C/c2ccc(C(F)(F)F)cc2)/C=C/c2ccc(C(F)(F)F)cc2)NC1`: in assay [11], the AC50 is 13.6 µM (active).
For `CCCCN(CCCC)SN(C)C(=O)Oc1cccc2c1OC(C)(C)C2`, the call in assay [14] was inactive.
`CC(C)(C)OOC(C)(C)C`: the compound was classed as inactive in [15], in assay [16], in assay [9], in [10], in assay [8] and in assay [1]. Besides, the outcome in assay [17], in assay [12] and in assay [18] was inactive.
As for `O=P1(N(CCCl)CCCl)NCCCO1` (stereo unspecified), the compound was classed as inactive in assay [10], in assay [14] and in assay [11].
Take `CCOP(=S)(OCC)SCn1nnc2ccccc2c1=O`: the AC50 in assay [13] is 19.6 µM (active).
Same read-out and setting: the figure for `O=c1ssc(Cl)c1Cl` is 6.98 µM (active).
Regarding `CCNc1nc(Cl)nc(NC(C)(C)C)n1`, the compound was classed as inactive in [14] and in assay [11].
For `CCOS(=O)(=O)OCC`, the call in assay [2], in assay [19] and in assay [1] was inactive.
On to `CCOC(=O)c1ccccc1C(=O)OCC`, for which the compound was called inactive in assay [1].
For `CC(C)(C)c1ccc(O)cc1`, in assay [1], the compound was called inactive.
